# Assay results: PMC4336329 (PLoS ONE, 2015)
# The campaign covered roughly 310,000 compounds. About 14,000 (4.5%) showed an effect of 50% or more. Effects have a minus sign here. The sample as a whole holds a higher share of strong results than the screen did.
# Molecular target: human ether-à-go-go-related gene (hERG) potassium channel (human, UniProt Q12809)
# Assay: primary screen, population patch clamp on CHO cells stably expressing hERG; higher = less effect of the substance
# 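Further: peak tail current of the secondary pulse compared with the same well before compound.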
# human ether-à-go-go-related gene (hERG) potassium channel, sequence (Q12809 whole entry, looked up): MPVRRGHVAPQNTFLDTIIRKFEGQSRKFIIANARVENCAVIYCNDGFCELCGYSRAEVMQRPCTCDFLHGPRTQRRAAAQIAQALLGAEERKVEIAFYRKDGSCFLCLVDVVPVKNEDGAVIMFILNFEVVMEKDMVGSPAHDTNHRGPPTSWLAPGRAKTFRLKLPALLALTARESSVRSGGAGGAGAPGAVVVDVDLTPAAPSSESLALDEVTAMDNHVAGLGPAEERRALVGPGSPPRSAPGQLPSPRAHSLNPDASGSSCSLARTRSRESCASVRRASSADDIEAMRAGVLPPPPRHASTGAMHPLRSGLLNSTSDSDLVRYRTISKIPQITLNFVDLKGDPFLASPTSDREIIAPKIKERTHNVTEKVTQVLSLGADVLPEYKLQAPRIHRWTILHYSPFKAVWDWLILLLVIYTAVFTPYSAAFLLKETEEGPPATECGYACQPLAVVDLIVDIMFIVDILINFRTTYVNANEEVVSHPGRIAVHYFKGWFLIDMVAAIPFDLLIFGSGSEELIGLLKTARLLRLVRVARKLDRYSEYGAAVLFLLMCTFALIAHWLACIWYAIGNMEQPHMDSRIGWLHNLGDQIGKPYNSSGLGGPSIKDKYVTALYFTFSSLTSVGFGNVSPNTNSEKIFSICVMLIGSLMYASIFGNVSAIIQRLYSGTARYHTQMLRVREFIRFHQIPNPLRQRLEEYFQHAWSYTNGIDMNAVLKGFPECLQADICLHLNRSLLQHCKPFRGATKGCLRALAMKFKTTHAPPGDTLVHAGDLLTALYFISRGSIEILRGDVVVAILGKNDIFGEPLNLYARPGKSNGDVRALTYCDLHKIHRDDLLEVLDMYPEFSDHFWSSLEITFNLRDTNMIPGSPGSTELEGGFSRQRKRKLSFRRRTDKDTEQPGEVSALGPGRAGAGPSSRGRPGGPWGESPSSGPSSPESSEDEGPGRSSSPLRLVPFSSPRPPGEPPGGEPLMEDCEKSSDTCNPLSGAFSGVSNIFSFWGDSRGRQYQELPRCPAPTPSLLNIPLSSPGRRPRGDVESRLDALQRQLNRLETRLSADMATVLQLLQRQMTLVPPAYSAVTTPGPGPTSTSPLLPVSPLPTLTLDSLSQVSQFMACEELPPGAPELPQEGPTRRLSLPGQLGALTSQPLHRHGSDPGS
row,SMILES,"hERG current change (%, negative = inhibition) at 10uM [%]"
1,CC(=O)Nc1ccc(S(=O)(=O)N2CCN(c3ccccn3)CC2)cc1,-3.36
2,COC(=O)CSc1nnc(CNc2ccc(F)cc2)o1,14.5
3,CCCn1c(NCc2ccc(C)o2)nc2ccccc21,-24.1
4,OCCC1CN(C/C=C/c2ccco2)CCN1Cc1ccccc1 (stereo not shown),-8.57
5,O=C(CSc1nc(=O)n2ccccc2n1)NCc1ccc2c(c1)OCO2,-37.8
6,Cc1cc(-c2nc(C)c(-c3nnc(SCC(=O)Nc4ccc(Cl)cc4)n3C)s2)no1,2.4
7,COc1ccc(NC(=O)Nc2nc3c(s2)CCCC3)cc1,-26.8
8,CCN(CC)C(=O)c1ccc(C)c(Br)c1,-0.776
9,CCN(CC)CCOC(=O)c1ccc(Cl)cc1.Cl,-42.7
10,CCCCn1c(N)c(N(CCC(C)C)C(=O)c2cccc(-n3cnnn3)c2)c(=O)[nH]c1=O,-7.92
11,CN1CCN(c2ccccc2NC(=O)c2cccc(OCc3ccccc3)c2)CC1,-78.9
12,CSc1ccc(/C=C(\NC(=O)c2ccc(C)cc2)C(=O)Nc2cccc(C)c2)cc1,15.6
13,CCCNC(=O)C(Cc1ccc(I)cc1)NC(=O)c1ccc(C#N)cc1 (stereo not shown),8.48
14,O=C(CSc1nnc(C2CC2)n1CC1CCCO1)Nc1cccc(Cl)c1 (stereo not shown),-56.1
15,CC1CN(Cc2nc3c(c(=O)n(C)c(=O)n3C)n2Cc2cccc(Cl)c2)CC(C)O1 (stereo not shown),-14.2
16,CN1CCC(OC(=O)c2cc3cc(Cl)cc(Cl)c3oc2=O)CC1,-17.8
17,CN(C)c1ccc(S(=O)(=O)N2CCCCC2)cc1NC(=O)CN1C(=O)NC2(CCCC2)C1=O,8.25
18,Cc1ccc(NC(=O)/C(=C\c2cccnc2)NC(=O)c2ccccc2)cc1,-46
19,COCCn1c(C)cc(C(=O)COC(=O)c2ccc(-n3nc(C)cc3C)cc2)c1C,2.16
20,O=C(Nc1ccc(N2CCCC2)cc1)c1ccc(Br)o1,-20.8
21,CCOc1ccc(NC(=S)N(CCOC)C2CCN(C(C)C)CC2)cc1,-29
22,CCC1CCCCN1c1nc2c(C=O)c(C)nn2c2ccccc12 (stereo not shown),-12
23,Cc1oc2c(CN3CCCCC3C)c(O)ccc2c(=O)c1-c1ccccc1 (stereo not shown),-27.6

row,SMILES,"hERG current change (%, negative = inhibition) at 10uM [%]"
1,O=C(/C=C/c1ccc(OC2CSC2)cc1)c1ccccc1,10.1
2,Cc1ccc(Nc2nc(=O)c3cccnc3s2)c(Br)c1,3.27
3,CC(C)n1c(N2CCN(CC(=O)NCc3cccs3)CC2)nc2ccccc21,-60.8
4,O=C(COC(=O)Cc1ccccc1[N+](=O)[O-])NCc1ccc(Cl)cc1,-11
5,CCOCCCNC(=O)CN1CCN(S(=O)(=O)c2ccc3c(c2)CCC3)CC1,3.99
6,O=C(/C=C/c1ccc([N+](=O)[O-])cc1)c1cccnc1,-53
7,CCOC(=O)c1c[nH]c2c(C)ccc(Cl)c2c1=O,20.9
8,Cc1c(C(=O)NCC(c2ccco2)N2CCCC2)oc2ccc(Cl)cc12 (stereo not shown),-42.1
9,COc1cc(C(=O)Nc2ccc3c(c2)OCCO3)ccc1OC(F)F,-5.02
10,C/C(=N\NC(=O)c1ccc(N(C)C)cc1)c1ccc(C)c(C)c1,-14.5
11,CN(CC(=O)Nc1cccc(F)c1)C(=O)c1ccc(N2CCCC2)c([N+](=O)[O-])c1,-46.7
12,CCN(CC)C(=O)Cn1cc(C(=O)C(=O)N2CCN(c3ccccc3)CC2)c2ccccc21,-0.908
13,Clc1ccccc1OCCN1CCCCC1,-16.2
14,COc1ccccc1C(=O)NCC(c1ccco1)N1CCc2ccccc21 (stereo not shown),-6.41
15,CCOC(=O)N1CCN(C(=O)COc2cc(=O)n(CC)c3ccccc23)CC1,-17
16,NC(=S)Nc1ccc(C(F)(F)F)cc1Cl,0.127
17,O=C(Nc1ccccc1N1CCCCC1)C1CCN(C(=O)c2ccc(Cl)cc2)CC1,-69.9
18,COC(=O)c1[nH]c2ccc(C)cc2c1NC(=O)C(C)N1CCN(C2CCCCC2)CC1 (stereo not shown),-77
19,Br.N=c1n(CC(=O)c2ccc([N+](=O)[O-])cc2)c2ccccc2n1Cc1ccc(Cl)cc1,-14.3
20,COc1ccccc1NS(=O)(=O)c1cc(NC(=O)C(C)(C)C)ccc1N1CCOCC1,-36.4
21,COc1ccc2nc(C)cc(N3CCOCC3)c2c1,-14.6
22,CCOC(=O)C1(CCCc2ccccc2)CCN(C(=O)CCn2cnnn2)CC1,-56.6
23,C=CCNC(=O)c1cc(-c2cccnc2)nc2ccccc12,-34.7

row,SMILES,"hERG current change (%, negative = inhibition) at 10uM [%]"
1,CCOC(=O)C1(CCCc2ccccc2)CCN(C(=O)Cc2nonc2C)CC1,-51.3
2,CCCNC(=O)COC(=O)c1ccccc1OCc1ccc(Cl)cc1,-0.354
3,O=C1N(Cc2cccnc2)C[C@@H]2C[C@@H](c3ccccc3C(F)(F)F)N3CCC[C@@]123,-11.2
4,Cc1ccc(S(=O)(=O)N(C)C)cc1NC(=O)c1ccc(OC(F)(F)F)cc1,-51.3
5,C=CCNC(=O)CN(CCc1ccccc1)S(=O)(=O)c1ccccc1,-17.6
6,Cn1c(CN2CCN(C(=O)c3ccccc3)CC2)nc2cc([N+](=O)[O-])ccc21,-67.3
7,COc1ccc(CNC(=O)c2ccc(NS(=O)(=O)c3ccc4[nH]c(=O)[nH]c4c3)cc2)cc1OC,13.3
8,CCc1noc(C)c1C(=O)N1CCCC(C(=O)c2cc(F)ccc2OC)C1 (stereo not shown),18.6
9,CCCN(CC(=O)Nc1ccccc1C)C(=O)c1ccc(C)c(S(=O)(=O)N2CCCCC2)c1,-11.3
10,COc1ccc(N2CCN(C(=O)COC(=O)Cc3ccc(F)cc3)CC2)cc1,-20
11,COc1ccc(OC)c(NC2=C(Cl)C(=O)N(Cc3ccccc3)C2=O)c1,5.06
12,COc1ccc(CCNC(=S)NCCc2ccc(OC)c(OC)c2)cc1OC,5.11
13,CC(=O)N1CCN(c2ccccc2NC(=O)c2cc(Br)ccc2Cl)CC1,-66.6
14,COc1ccc(C(CNC(=O)C(=O)Nc2ccc3c(c2)OCO3)N2CCN(C)CC2)cc1 (stereo not shown),-50.9
15,CN(C)C1(CNC(=O)Nc2ccc(Cl)c(Cl)c2)CCCCC1,-50.1
16,CCCOC(=O)c1ccc(NC(=O)C(=O)NCCN(CC)CC)cc1,-52.1
17,C/C(=N\NC(=O)c1ccncc1)c1c(O)[nH]c(=O)[nH]c1=O,-1.22
18,CCN(CC(=O)N1CCCC1)S(=O)(=O)c1ccc(Br)cc1,13.5
19,CCCC/C(O)=C1\C(=O)CCCC1=NCCc1c(C)[nH]c2ccccc12,-12
20,CN(C)CCCn1c(SCC(=O)N2c3ccccc3Sc3ccccc32)nc2ccccc2c1=O,-39.5
21,CN(C)N=Nc1ccc(S(=O)(=O)N2CCSC2C(=O)O)cc1 (stereo not shown),2.21
22,Cc1cc(N2CCN(S(=O)(=O)c3ccccc3)CC2)nc2c(C)cccc12,23.1
23,CNC(=O)/C=C/c1cccc(C(F)(F)F)c1,4.99

row,SMILES,"hERG current change (%, negative = inhibition) at 10uM [%]"
1,COc1cc(C(=O)Nc2cc(C(F)(F)F)ccc2N2CCOCC2)ccc1O,-26.6
2,COc1ccc(CCNC(=O)Cn2cnc3c(cnn3-c3ccccc3Cl)c2=O)cc1OC,-1.24
3,Cn1nc(-c2ccccc2F)c2cc(C(=O)N3CCN(C(=O)c4ccco4)CC3)sc21,-57.2
4,Cc1cccc2sc(N(CCCN(C)C)C(=O)c3nc4ccccc4s3)nc12.Cl,4.2
5,CCOC(=O)C(=O)Nc1ccc(OCc2ccccc2)cc1,20.2
6,CN1CCc2nc(SCC(=O)Nc3ccc(OC(F)(F)F)cc3)c(C#N)c(-c3cccs3)c2C1,-12.8
7,COCCN(CC1CCCN(C2Cc3ccccc3C2)C1)C(=O)CCC(F)(F)F (stereo not shown),-55.4
8,COc1ccc2c(c1)[nH]c1c(=O)n(/N=C/c3ccc(OC)c(CN4CCCCC4)c3)cnc12,-64.3
9,Oc1ccc(-c2nnc(Nc3ccccc3)c3ccccc23)cc1,-58.9
10,COc1ccc2c(c1)OC[C@H]1[C@H]2N2C(=O)CN(Cc3ccco3)C(=O)[C@@]2(C)[C@H]1c1ccccc1,10.7
11,CC(C)Oc1ccc(C(CC(=O)O)c2ccc(F)cc2)cc1 (stereo not shown),6.58
12,O=C(NNC(=O)c1ccc(Br)s1)NC1CCCCC1,28.1
13,CSc1ccc(CN(C)C(C)C(=O)Nc2ccc(F)c(F)c2F)cc1 (stereo not shown),15.3
14,O=C1C(C2=NC(c3ccccn3)C3C(=O)N(c4ccc(Cl)cc4Cl)C(=O)C23)=C(O)c2ccccc21 (stereo not shown),-4.11
15,CCN(Cc1ccccc1)CC(O)COC(c1ccc(OC)cc1)c1ccc(OC)cc1 (stereo not shown),-75.1
16,COc1ccc(C(=O)NNC(=O)c2ccc(C(C)(C)C)cc2)cc1,4.1
17,COc1ccc(-c2cnnc(N/N=C/c3ccc(O)c(O)c3)n2)cc1,2.82
18,O=[N+]([O-])c1ccc(N2CCOCC2)c2cccnc12,-25
19,COC(=O)C(Cc1ccccc1)NC(=O)c1cccc(S(=O)(=O)N(C)C)c1 (stereo not shown),2.5
20,CCOC(=O)N1CCN(c2c(-c3ccc(C)cc3)c(=O)c2=O)CC1,-29.7
21,CCOC(=O)C1=C(CC)OC(N)=C(C#N)C1c1ccsc1 (stereo not shown),1.69
22,Cc1cc(O)c(CN2CC=C(c3ccccc3)CC2)cc1C(C)C,-14.1
